The other results are listed elsewhere or left out. A number with no mark means an inactive call. Activity calls are given as the source filed them.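 How the source made its calls: active means over 150 percent of DMSO response; inconclusive means yeast strain measured with under 70 events; inactive means the rest.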
Assay: yeast AGP1-GFP fluorescence change, single-dose confirmation – cell-based, flow cytometry, S. cerevisiae, cherry pick set 2 (AID 2643);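 further: median GFP channel fluorescence over all cells without mother daughter split; sample median GFP divided by mean DMSO control so 100% equals DMSO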
Settings: S. cerevisiae AGP1-GFP strain, 3 h, at 10 µM, stronger effect = higher value

Going from `CCc1nnc(SCc2cccc(F)c2)nc1CC` to `CCn1c(SCCC(C)C)nnc1-c1c[nH]c2ccccc12`, the percent response vs DMSO falls from 97.8% to 96.7%.

Going from `COc1ccc(C)cc1NC(=O)CSc1nc(SC)ns1` to `CCOC(=O)c1cnc(SCC(=O)NCc2ccco2)nc1N`, the percent response vs DMSO falls from 100% to 95.9%.

First: COC(=O)C[n+]1cccc2ccccc21
Second: CC(Oc1ccc2ccccc2c1)C(=O)NNC(=S)NC(=O)c1ccco1 (stereo unspecified)
The percent response vs DMSO of the first is lower: 105% for the first, 112% for the second.

Going from `Cc1cc(C)c2nc3nc(C)cc(C)c3c(N)c2c1` to `Cc1ccc2nc(N(CCN(C)C)C(=O)C3=COCCO3)sc2c1`, the percent response vs DMSO rises from 75.9% to 104%.

First: COc1ccc(C2(C)ON(c3ccccc3C(F)(F)F)C2=O)cc1 (stereo unspecified)
Second: COc1ccc(-c2nc(CS(=O)(=O)CC(=O)NCc3cccc(Br)c3)c(C)o2)cc1
The percent response vs DMSO of the first is higher: 101% for the first, 99.3% for the second.

First: CCCCNc1c(-c2cccc(Sc3ccc(OC)cc3)c2)nc2ccccn12
Second: CCC(=C/c1sc2ccc3ccccc3c2[n+]1C)/C=C1\Sc2ccc3ccccc3c2N1C
The percent response vs DMSO of the first is lower: 90.6% for the first, 98.8% for the second.

Going from `C#CCOCCOCCOCCNc1nc(N2CCN(C(=O)CCCCCCCCCCNC(=O)[C@H](CCCCN)n3cc(C)nn3)CC2)nc(N2CCN(C(=O)CCCCCCCCCCNC(=O)[C@H](CO)n3cc(CCCSC)nn3)CC2)n1` to `CN(Cc1ccccc1)C(=O)C(=O)c1cn(CC(=O)N2CCCC2)c2ccccc12`, the percent response vs DMSO falls from 104% to 98.3%.

Compared with `O=C(Nc1nnc(-c2ccc(Cl)cc2)o1)c1ccccc1Br`, `Cc1ccc(S/C(=N\S(=O)(=O)c2ccc(Cl)cc2)c2ccccc2)cc1` is higher in percent response vs DMSO: 95.3% for the first, 99.1% for the second.

Compared with `CC1=C/C(=N\OS(=O)(=O)c2ccccc2)C=CC1=O`, `CCCn1nc(C(=O)NNC(=O)CCOc2ccccc2OCC)c2ccccc2c1=O` is lower in percent response vs DMSO: 101% for the first, 99% for the second.

First: COc1ccc(CCNC(=O)CS(=O)(=O)Cc2nc(-c3ccc(C)cc3)oc2C)cc1OC
Second: COc1ccc2nc(N3CCN(C(=O)c4ccc([N+](=O)[O-])o4)CC3)sc2c1
The percent response vs DMSO of the first is higher: 101% for the first, 87.3% for the second.

Compared with `O=C(NC(=S)NC1CCS(=O)(=O)C1)c1cccc([N+](=O)[O-])c1` (stereo unspecified), `O=C(COc1cccnc1[N+](=O)[O-])Nc1ccc(Cl)cc1F` is lower in percent response vs DMSO: 106% for the first, 97.4% for the second.

Going from `Clc1cccc(CN2COc3c(cc(Cl)c4cccnc34)C2)c1` to `COc1cccc(/C=N/Nc2ncc(C(F)(F)F)cc2Cl)c1O`, the percent response vs DMSO falls from 95.3% to 86.2%.

In the case of `CC(C)[C@@H]1COC(c2cccc(C3=N[C@H](C(C)C)CO3)c2)=N1`, the percent response vs DMSO is reported as 95.8%.

For `CCN1/C(=C/c2ccc3ccc(C)cc3[n+]2CC)Sc2ccccc21`, the percent response vs DMSO was 203% (active).

Source: PubChem BioAssay
